# Measured values reported in the supplement of paper PMC8728848.
# The entries come from a sample that favours the strongest signals as a whole.
# B1: MUB40 (Lactobacillus reuteri) (peptide)
# chain: CTAEGIKKFEGDGYELFKDNFPAGEKFDNDDTNDQFYTVIF
# Key:
# Experiment in all cases: glycan array binding signal (z-score within array); higher = stronger binding
# Settings in all cases: glycan notation: IUPAC condensed, linker removed
# [1] = molecular target: Fuc(a1-2)Gal(b1-3)GalNAc(a1-3)[Fuc(a1-2)]Gal(b1-4)Glc
# Method in brief: (§1)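 Negative Z-scores can be read as non-binding. The Z-score is calculated within each array and then averaged across arrays of one protein sequence at different concentrations or buffers and across linkers. Arrays, 3228 in all, were curated from the Consortium for Functional Glycomics database and kept only where the protein sequence was available.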
# [2] = molecular target: Fuc(a1-2)Gal(b1-3)GalNAc(b1-3)Gal
# Method in brief: as §1
# [3] = molecular target: Fuc(a1-2)Gal(b1-4)[Fuc(a1-3)]GlcNAc(b1-3)GalNAc
# Method in brief: as §1
# [4] = molecular target: Fuc(a1-2)[Gal(a1-3)]Gal(b1-3)GlcNAc
# Method in brief: as §1
# [5] = molecular target: Fuc(a1-2)[Gal(a1-3)]Gal(b1-4)GlcNAc(b1-2)Man
# Method in brief: as §1
# [6] = molecular target: Fuc(a1-2)[GalNAc(a1-3)]Gal(b1-3)GlcNAc(b1-6)GalNAc
# Method in brief: as §1
# [7] = molecular target: Fuc(a1-3)[Gal(b1-4)]GlcNAc
# Method in brief: as §1
# [8] = molecular target: Fuc(a1-3)[GalNAc(b1-4)]GlcNAc
# Method in brief: as §1
# [9] = molecular target: Gal(b1-3)GlcNAc(b1-3)Gal(b1-4)GlcNAc(b1-2)Man(a1-3)[Gal(b1-3)GlcNAc(b1-3)Gal(b1-4)GlcNAc(b1-2)Man(a1-6)]Man(b1-4)GlcNAc(b1-4)GlcNAc
# Method in brief: as §1
# [10] = molecular target: Gal(b1-4)GlcNAc
# Method in brief: as §1
# [11] = molecular target: Gal(b1-4)GlcNAc(b1-2)Man(a1-3)[Gal(b1-4)GlcNAc(b1-2)Man(a1-6)]Man(b1-4)GlcNAc(b1-4)[Fuc(a1-6)]GlcNAc
# Method in brief: as §1
# [12] = molecular target: Gal(b1-4)GlcNAc(b1-2)[Gal(b1-4)GlcNAc(b1-6)]Man(a1-6)[Gal(b1-4)GlcNAc(b1-2)Man(a1-3)]Man(b1-4)GlcNAc(b1-4)[Fuc(a1-6)]GlcNAc
# Method in brief: as §1
# [13] = molecular target: Gal(b1-4)GlcNAc(b1-3)Gal(b1-4)GlcNAc(b1-2)[Gal(b1-4)GlcNAc(b1-3)Gal(b1-4)GlcNAc(b1-6)]Man(a1-6)[Gal(b1-4)GlcNAc(b1-3)Gal(b1-4)GlcNAc(b1-2)Man(a1-3)]Man(b1-4)GlcNAc(b1-4)GlcNAc
# Method in brief: as §1
# [14] = molecular target: Gal(b1-4)GlcNAc(b1-3)Gal(b1-4)GlcNAc(b1-3)Gal(b1-4)GlcNAc(b1-3)Gal(b1-4)GlcNAc(b1-3)Gal(b1-4)GlcNAc(b1-2)Man(a1-3)[Gal(b1-4)GlcNAc(b1-3)Gal(b1-4)GlcNAc(b1-3)Gal(b1-4)GlcNAc(b1-3)Gal(b1-4)GlcNAc(b1-3)Gal(b1-4)GlcNAc(b1-2)Man(a1-6)]Man(b1-4)GlcNAc(b1-4)GlcNAc
# Method in brief: as §1
# [15] = molecular target: Gal(b1-4)GlcNAc(b1-3)Gal(b1-4)GlcNAc(b1-3)Gal(b1-4)GlcNAc(b1-3)Gal(b1-4)GlcNAc(b1-3)Gal(b1-4)GlcNAc(b1-2)[Gal(b1-4)GlcNAc(b1-3)Gal(b1-4)GlcNAc(b1-3)Gal(b1-4)GlcNAc(b1-3)Gal(b1-4)GlcNAc(b1-3)Gal(b1-4)GlcNAc(b1-6)]Man(a1-6)[Gal(b1-4)GlcNAc(b1-3)Gal(b1-4)GlcNAc(b1-3)Gal(b1-4)GlcNAc(b1-3)Gal(b1-4)GlcNAc(b1-3)Gal(b1-4)GlcNAc(b1-2)Man(a1-3)]Man(b1-4)GlcNAc(b1-4)[Fuc(a1-6)]GlcNAc
# Method in brief: as §1
# [16] = molecular target: Gal3S(b1-3)[Fuc(a1-4)]GlcNAc
# Method in brief: as §1
# [17] = molecular target: Gal6S(b1-4)Glc6S
# Method in brief: as §1
# [18] = molecular target: GalNAc(b1-3)Gal(a1-4)Gal(b1-4)GlcNAc
# Method in brief: as §1
# [19] = molecular target: Glc(a1-4)Glc(a1-4)Glc(a1-4)Glc
# Method in brief: as §1
# [20] = molecular target: GlcNAc(a1-4)Gal(b1-4)GlcNAc
# Method in brief: as §1
# [21] = molecular target: GlcNAc(b1-2)[GlcNAc(b1-6)]Man(a1-6)[GlcNAc(b1-2)Man(a1-3)]Man(b1-4)GlcNAc(b1-4)[Fuc(a1-6)]GlcNAc
# Method in brief: as §1
# [22] = molecular target: GlcNAc(b1-3)Gal(b1-4)GlcNAc(b1-3)Gal(b1-4)GlcNAc(b1-2)Man(a1-3)[GlcNAc(b1-3)Gal(b1-4)GlcNAc(b1-3)Gal(b1-4)GlcNAc(b1-2)Man(a1-6)]Man(b1-4)GlcNAc(b1-4)GlcNAc
# Method in brief: as §1
# [23] = molecular target: GlcNAc(b1-3)Gal(b1-4)GlcNAc(b1-3)Gal(b1-4)GlcNAc(b1-2)Man(a1-3)[GlcNAc(b1-3)Gal(b1-4)GlcNAc(b1-3)Gal(b1-4)GlcNAc(b1-2)Man(a1-6)]Man(b1-4)GlcNAc(b1-4)[Fuc(a1-6)]GlcNAc
# Method in brief: as §1
# [24] = molecular target: GlcNAc(b1-3)Gal(b1-4)GlcNAc(b1-3)Gal(b1-4)GlcNAc(b1-3)Gal(b1-4)GlcNAc(b1-2)Man(a1-3)[GlcNAc(b1-3)Gal(b1-4)GlcNAc(b1-3)Gal(b1-4)GlcNAc(b1-3)Gal(b1-4)GlcNAc(b1-2)Man(a1-6)]Man(b1-4)GlcNAc(b1-4)[Fuc(a1-6)]GlcNAc
# Method in brief: as §1
# [25] = molecular target: GlcNAc(b1-4)GlcNAc(b1-4)GlcNAc(b1-4)GlcNAc(b1-4)GlcNAc(b1-4)GlcNAc
# Method in brief: as §1
# [26] = molecular target: GlcNAc(b1-6)GalNAc
# Method in brief: as §1
# [27] = molecular target: Man(a1-2)Man(a1-6)[Man(a1-3)]Man(a1-6)[Man(a1-2)Man(a1-2)Man(a1-3)]Man(b1-4)GlcNAc(b1-4)GlcNAc
# Method in brief: as §1
# [28] = molecular target: Neu5Ac(a2-3)Gal(b1-3)GalNAc(b1-4)[Neu5Ac(a2-8)Neu5Ac(a2-3)]Gal(b1-4)Glc
# Method in brief: as §1
# [29] = molecular target: Neu5Ac(a2-3)Gal(b1-3)GlcNAc
# Method in brief: as §1
# [30] = molecular target: Neu5Ac(a2-3)Gal(b1-3)[GlcNAc(b1-6)]GalNAc
# Method in brief: as §1
# [31] = molecular target: Neu5Ac(a2-3)Gal(b1-3)[Neu5Ac(a2-6)]GlcNAc(b1-3)[Fuc(a1-3)[Gal(b1-4)]GlcNAc(b1-6)]Gal(b1-4)Glc
# Method in brief: as §1
# [32] = molecular target: Neu5Ac(a2-3)Gal(b1-3)]Neu5Ac(a2-3)Gal(b1-4)]GlcNAc
# Method in brief: as §1
# [33] = molecular target: Neu5Ac(a2-3)Gal(b1-4)GlcNAc(b1-3)Gal(b1-4)GlcNAc(b1-3)Gal(b1-4)GlcNAc
# Method in brief: as §1
# [34] = molecular target: Neu5Ac(a2-3)Gal(b1-4)[Fuc(a1-3)]GlcNAc(b1-3)GalNAc
# Method in brief: as §1
# [35] = molecular target: Neu5Ac(a2-3)[Neu5Ac(a2-6)]GalNAc
# Method in brief: as §1
# [36] = molecular target: Neu5Ac(a2-6)Gal(b1-4)GlcNAc(b1-2)[Neu5Ac(a2-6)Gal(b1-4)GlcNAc(b1-4)]Man(a1-3)[GlcNAc(b1-4)][Neu5Ac(a2-6)Gal(b1-4)GlcNAc(b1-2)[Neu5Ac(a2-6)Gal(b1-4)GlcNAc(b1-6)]Man(a1-6)]Man(b1-4)GlcNAc(b1-4)GlcNAc
# Method in brief: as §1
# [37] = molecular target: Neu5Ac(a2-6)Gal(b1-4)GlcNAc(b1-2)[Neu5Ac(a2-6)Gal(b1-4)GlcNAc(b1-4)]Man(a1-3)[GlcNAc(b1-4)][Neu5Ac(a2-6)Gal(b1-4)GlcNAc(b1-4)Man(a1-6)]Man(b1-4)GlcNAc(b1-4)GlcNAc
# Method in brief: as §1
# [38] = molecular target: Neu5Ac(a2-6)Gal(b1-4)GlcNAc(b1-3)Gal(b1-4)GlcNAc(b1-3)GalNAc
# Method in brief: as §1
# [39] = molecular target: Neu5Ac(a2-6)Gal(b1-4)GlcNAc(b1-3)Gal(b1-4)[Fuc(a1-3)]GlcNAc(b1-3)Gal(b1-4)[Fuc(a1-3)]GlcNAc
# Method in brief: as §1
# [40] = molecular target: Neu5Ac(a2-6)GalNAc(b1-4)GlcNAc6S
# Method in brief: as §1
# [41] = molecular target: Neu5Ac(a2-8)Neu5Ac(a2-3)[Gal(b1-3)GalNAc(b1-4)]Gal(b1-4)Glc
# Method in brief: as §1
# [42] = molecular target: Neu5Gc(a2-3)Gal(b1-4)GlcNAc
# Method in brief: as §1
# [43] = molecular target: Neu5Gc(a2-3)Gal(b1-4)GlcNAc(b1-3)Gal(b1-4)GlcNAc(b1-2)Man(a1-3)[Neu5Gc(a2-3)Gal(b1-4)GlcNAc(b1-3)Gal(b1-4)GlcNAc(b1-2)Man(a1-6)]Man(b1-4)GlcNAc(b1-4)GlcNAc
# Method in brief: as §1
# [44] = molecular target: Neu5Gc(a2-6)GalNAc
# Method in brief: as §1
# [45] = molecular target: Neu5Gc(a2-8)Neu5Gc(a2-3)Gal(b1-4)GlcNAc(b1-3)Gal(b1-4)GlcNAc
# Method in brief: as §1
binder,measurement,setting,value
B1,glycan array binding signal (z-score),[1],-0.41
same,glycan array binding signal (z-score),[2],-0.251
same,glycan array binding signal (z-score),[3],3.56
same,glycan array binding signal (z-score),[4],-0.002
same,glycan array binding signal (z-score),[5],2.44
same,glycan array binding signal (z-score),[6],-0.425
same,glycan array binding signal (z-score),[7],0.464
same,glycan array binding signal (z-score),[8],-0.365
same,glycan array binding signal (z-score),[9],4.29
same,glycan array binding signal (z-score),[10],-0.134
same,glycan array binding signal (z-score),[11],-0.425
same,glycan array binding signal (z-score),[12],0.328
same,glycan array binding signal (z-score),[13],-0.339
same,glycan array binding signal (z-score),[14],3.44
same,glycan array binding signal (z-score),[15],2.67
same,glycan array binding signal (z-score),[16],0.295
same,glycan array binding signal (z-score),[17],-0.817
same,glycan array binding signal (z-score),[18],-0.189
same,glycan array binding signal (z-score),[19],-0.331
same,glycan array binding signal (z-score),[20],-0.247
same,glycan array binding signal (z-score),[21],0.341
same,glycan array binding signal (z-score),[22],1.03
same,glycan array binding signal (z-score),[23],2.39
same,glycan array binding signal (z-score),[24],4.26
same,glycan array binding signal (z-score),[25],-0.138
same,glycan array binding signal (z-score),[26],-0.355
same,glycan array binding signal (z-score),[27],-0.33
same,glycan array binding signal (z-score),[28],1.18
same,glycan array binding signal (z-score),[29],-0.358
same,glycan array binding signal (z-score),[30],1.11
same,glycan array binding signal (z-score),[31],-0.114
same,glycan array binding signal (z-score),[32],-0.307
same,glycan array binding signal (z-score),[33],1.72
same,glycan array binding signal (z-score),[34],0.351
same,glycan array binding signal (z-score),[35],1.33
same,glycan array binding signal (z-score),[36],0.5
same,glycan array binding signal (z-score),[37],-0.219
same,glycan array binding signal (z-score),[38],3.03
same,glycan array binding signal (z-score),[39],1.24
same,glycan array binding signal (z-score),[40],2.71
same,glycan array binding signal (z-score),[41],-0.27
same,glycan array binding signal (z-score),[42],2.42
same,glycan array binding signal (z-score),[43],2.75
same,glycan array binding signal (z-score),[44],0.011
same,glycan array binding signal (z-score),[45],2.42
